# NS1 function inh: qHTS Assay for Inhibitors of Influenza NS1 Protein Function; Potency, µM (doses to about 46.1 µM), for the others: top-dose activity, positive = more growth; actives 0.4% (n = 270,000); calls by dose curve; note: potency is the fitted concentration of half-maximal effect; actives are rising curves; nearly all actives have a fitted effect of over 50% in size
#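 Recovery from NS1-induced slow growth read by OD600 in budding yeast switched to galactose assay medium (pH 6.0, -URA) at 1:100 dilution. Compound 23 nl per well; the matching strain lacking NS1 serves as control.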
# AmpC inh detg: qHTS Inhibitors of AmpC Beta-Lactamase (assay with detergent); AID 485294, 2010; AmpC hydrolysis of nitrocefin, absorbance 480 nm, 0.01% Triton; Potency, µM (highest dose often 114 µM), inactives show at the top dose activity change, negative = inhibition, actives largely listed as inhibitors; actives 0.041% (n = 370,000);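 note: potency is the fitted concentration of half-maximal effect; 0% = no-compound wells and -100% = no-enzyme wells; nearly all actives have a fitted effect of over 25% in size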
# Target sequence (P00811 whole entry, looked up): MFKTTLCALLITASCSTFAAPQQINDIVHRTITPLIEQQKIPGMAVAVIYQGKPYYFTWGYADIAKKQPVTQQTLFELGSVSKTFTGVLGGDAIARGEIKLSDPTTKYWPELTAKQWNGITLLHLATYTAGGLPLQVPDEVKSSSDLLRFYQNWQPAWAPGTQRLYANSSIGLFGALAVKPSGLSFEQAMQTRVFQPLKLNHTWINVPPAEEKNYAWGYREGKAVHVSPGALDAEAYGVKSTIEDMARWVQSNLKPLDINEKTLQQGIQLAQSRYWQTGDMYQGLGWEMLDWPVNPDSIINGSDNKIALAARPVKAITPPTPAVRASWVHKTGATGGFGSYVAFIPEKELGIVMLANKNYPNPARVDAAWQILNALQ
#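 20 mM phosphate pH 7.0 + 0.01% (detergent screen) or 0.0001% Triton X-100; 5.3 nM AmpC reagent; cpd preinc 15 min RT; nitrocefin (800 uM stock) to start; A480 q20 s × 4 min; Activity was normalised to no-enzyme and no-compound control wells.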
# SARS PLpro yeast-1: qHTS of Yeast-based Assay for SARS-CoV PLP; S. cerevisiae expressing SARS-CoV PLpro, growth rescue; actives 0.19% (n = 330,000); Potency, µM (titrated, usually from 32.9 µM), for inactives: at the top dose activity, positive = growth rescue, usual class: activators; calls by dose curve; note: potency is the fitted concentration of half-maximal effect; 0% is about no effect; nearly all actives have a fitted effect of over 55% in size
# AMA1-RON2 inh: qHTS for Inhibitors of AMA1-RON; Towards Development of Antimalarial Drug Lead: Primary Screen | Plasmodium falciparum AMA1 (3D7) - RON2 peptide interaction | AlphaScreen AMA1-biotinylated RON2 peptide binding | Potency, µM (titrated, usually from 58.2 µM), inactives show at the top dose activity change, negative = inhibition, usual class: inhibitors | actives 0.2% (n = 360,000) | AID 720542, 2013;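 note: potency is the fitted concentration of half-maximal effect; 0% = vehicle wells and -100% = peptide control; nearly all actives have a fitted effect of over 45% in size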
#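 AMA1 (3D7) with his tag at 25 nM final met compounds first, then biotinylated RON2 peptide at 25 nM; detection used donor plus acceptor beads, 10 µg/mL apiece, read by AlphaScreen after 30 min at room temperature.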
# AmpC inh no detg: qHTS Inhibitors of AmpC Beta-Lactamase (assay without detergent). AmpC nitrocefin hydrolysis, absorbance 480 nm, 0.0001% Triton. Potency, µM (series often up to 57.1 µM), for the others: at the highest dose activity change, negative = inhibition, usual class: inhibitors. actives 0.52% (n = 330,000). AID 485341, 2010;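 note: potency is the fitted concentration of half-maximal effect; plate controls were no compound for no effect and no enzyme for full effect; nearly all actives have a fitted effect of over 20% in size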
#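 20 mM phosphate pH 7.0 + 0.01% (detergent screen) or 0.0001% Triton X-100; 5.3 nM AmpC reagent; cpd preinc 15 min RT; nitrocefin (800 uM stock) to start; A480 q20 s × 4 min; Activity was normalised to no-enzyme and no-compound control wells.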
# SARS PLpro yeast-2: qHTS of Yeast-based Assay for SARS-CoV PLP: Hit Validation. yeast expressing SARS-CoV PLpro, growth phenotype rescue. calls only. shares compounds with SARS PLpro yeast-1. actives 19% (n = 1,000); call rule not given here
# * marks the source's active call; other numbers are inactive results; i = inactive; u = inconclusive; x = not tested or not shown; + = active, no number; [ ] = another dose, or the depositor's remark. The list is not random: actives were taken first. Their share in the collection is about 0.99%. Unless noted, calls come from the whole dose curve; as a rule, active = well fitted curve in the direction sought with a large enough effect; inconclusive = small, poorly fitted or top-dose-only effect, or another doubt; inactive = no such curve, though single readings can be large; an effect the other way counts as inactive or inconclusive.
SMILES,NS1 function inh,AmpC inh detg,SARS PLpro yeast-1,AMA1-RON2 inh,AmpC inh no detg,SARS PLpro yeast-2
CC(C)(C)NC(=O)Cn1cc(S(=O)(=O)Cc2ccccc2Cl)c2ccccc21,x,14%,x,x,x,x
CC1CCCC(NC(=O)COc2ncnc3ccccc23)C1C (stereo not given),x,x,u,15%,-15%,i
CCOC(=O)c1cc(S(=O)(=O)N2CCN(c3ccc(C)cc3C)CC2)[nH]n1,x,17%,x,x,x,x
CC(C)C[C@H]1CN=C(N(C)C)N1CCCCc1ccccc1,x,u,6.3µM*,-1%,15%,i
C#CC(C)(CC)NC(=O)c1cc2c(n(-c3ccc(Cl)cc3)c1=O)CC(C)(C)CC2=O (stereo not given),x,-3%,x,x,x,x
Cc1cc(C(=O)N2CCOCC2)n(-c2ccccc2)n1,2%,10%,-3%,12%,-3%,x
O=C(Nc1ccc(F)cc1)C(c1ccccc1)N1CCN(S(=O)(=O)c2ccccc2)CC1 (stereo not given),22%,-7%,u,-7%,-28%,i
COc1cccc(OCCSc2nc(N)cc(N)n2)c1,-105%,1%,x,9%,-20%,i
CCOC(=O)c1ccc(NC(=O)C2CCN(C(=O)c3ccc(OC)c(OC)c3)CC2)cc1,0%,0%,u,0%,60%,i
CCN1/C(=C2\C(=O)N(C)C(=S)N2C)C=Cc2ccccc21,-11%,0%,-30%,u,-4%,x
COc1ccc(CNC(=O)C(CC(C)C)NS(=O)(=O)c2ccc3c(c2)oc(=O)n3C)cc1 (stereo not given),x,4%,x,x,x,x
N#Cc1ccccc1Cn1c(SCC(=O)NCc2ccccc2)nc2ccccc21,x,16%,x,x,x,x
CNC(=O)c1cc2cc(OC)ccc2n1CCN(Cc1ccccc1)Cc1ccccc1,-8%,u,-8%,-6%,-9%,x
COc1cccc(CNC(=O)c2sc3ncccc3c2-n2c(C)ccc2C)c1OC,x,20%,x,x,x,x
Cn1c(SCC(=O)Nc2ccc(Br)cc2)nc(O)cc1=O,u,8%,3%,-10%,-43%,x
CCOC(=O)N1CCN(C(=O)c2ccc3c(=O)n(CC4CCCO4)c(=S)[nH]c3c2)CC1 (stereo not given),0%,-12%,-1%,14%,2%,x
O=C(CCN1CCOCC1)NC1CCCN(Cc2ccccc2F)C1 (stereo not given),5%,4%,u,0%,-3%,i
CCN(CCCNC(=O)c1cc2cc3cc(C)ccc3nc2s1)c1cccc(C)c1,x,0%,x,x,x,x
CCOC(=O)c1c(-c2ccc(OC)cc2)csc1/N=C/C1=C(O)CCCC1=O,27%,-6%,u,-10%,-24%,i
COc1ccccc1Nc1nc(N)nc(CSC(=S)N2CCC(C)CC2)n1,u,0%,16µM*,5%[2.32 µM],-15%,i
Cc1nn(C)cc1/C=N/NC(=S)Nc1ccc(Cl)cc1Cl,8%,-16%,u,2%,-5%,+
CCOc1cc(CNC(=O)CSc2n[nH]c(-c3ccccc3)n2)cc(OCC)c1OCC,x,-5%,x,x,x,x
CC(=O)O[C@H]1CC[C@H]2[C@@H]3CCC4=C[C@@H](C5SCCS5)[C@H](OC(C)=O)C[C@]4(C)[C@H]3CC[C@@]12C,-8%,x,x,x,x,x
Cc1cc(C)c2nc(NNC(=O)c3ccc(S(=O)(=O)N4CCc5ccccc5C4)cc3)sc2c1,u,4%,5.6µM*,41%,-36%,u
CCOC(=O)[C@H]1[C@H]2COc3ccc(Br)cc3[C@@H]2N2C(=O)CN(Cc3ccc(Cl)cc3)C(=O)[C@@]12C,x,x,-5%,-2%,121%,x
CN(C)c1cc[n+](CC(=O)Nc2cc(C(F)(F)F)ccc2Cl)cc1,0%,-12%,u,24%,-1%,i
